# Source: PubChem (several laboratories)
# Compounds with a hit are over-represented: about 1.6% of the library has one in this group of screens.
# GC-A act = GC-A (human) enzyme activation. P16066. HEK293 GC-A cells, cGMP TR-FRET, EC30 ANP; 0% at EC30 ANP, 100% saturating ANP. activation, % at 10 µM. 370,000 tested, 0.14% active. AID 1671463; in the data active = activation above about 40%
# Target sequence (P16066 whole entry, looked up): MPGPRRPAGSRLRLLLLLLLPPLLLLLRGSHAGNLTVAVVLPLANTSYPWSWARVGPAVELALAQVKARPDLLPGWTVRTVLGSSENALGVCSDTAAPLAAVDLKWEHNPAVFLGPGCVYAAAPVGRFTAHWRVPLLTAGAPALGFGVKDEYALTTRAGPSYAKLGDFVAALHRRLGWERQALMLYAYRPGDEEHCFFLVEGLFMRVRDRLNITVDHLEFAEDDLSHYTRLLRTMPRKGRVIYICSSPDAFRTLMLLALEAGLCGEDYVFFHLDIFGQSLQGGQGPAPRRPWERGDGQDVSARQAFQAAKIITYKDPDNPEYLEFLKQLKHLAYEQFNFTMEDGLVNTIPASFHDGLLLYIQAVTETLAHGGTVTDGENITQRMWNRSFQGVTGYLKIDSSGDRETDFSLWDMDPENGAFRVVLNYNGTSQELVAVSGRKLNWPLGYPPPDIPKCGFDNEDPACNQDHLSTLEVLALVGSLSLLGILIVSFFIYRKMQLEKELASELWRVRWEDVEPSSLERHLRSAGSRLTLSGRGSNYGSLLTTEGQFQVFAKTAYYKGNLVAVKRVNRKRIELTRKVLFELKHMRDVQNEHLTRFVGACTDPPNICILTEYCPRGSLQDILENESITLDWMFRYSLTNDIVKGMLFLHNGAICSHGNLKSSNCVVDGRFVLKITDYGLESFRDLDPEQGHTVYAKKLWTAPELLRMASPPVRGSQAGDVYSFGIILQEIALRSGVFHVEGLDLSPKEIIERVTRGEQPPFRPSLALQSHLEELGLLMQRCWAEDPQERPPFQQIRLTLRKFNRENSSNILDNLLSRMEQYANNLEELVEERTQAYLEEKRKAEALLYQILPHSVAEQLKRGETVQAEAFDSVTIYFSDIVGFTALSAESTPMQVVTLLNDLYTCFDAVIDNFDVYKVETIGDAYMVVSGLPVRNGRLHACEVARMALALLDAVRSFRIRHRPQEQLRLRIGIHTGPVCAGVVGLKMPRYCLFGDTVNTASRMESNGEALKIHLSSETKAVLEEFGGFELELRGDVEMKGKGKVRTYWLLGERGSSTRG
# V-ATPase pHluor = alters yeast V-ATPase proton transport; S. cerevisiae, pHLuorin cytosolic pH fluorescence; response, % at 10 µM; 350,000 tested, 0.37% active; AID 504577; in the data active = response mostly above about 7.3%, no sharp cut-off; inactive = mostly below about 5.4%; note: actives read high
# NSD2 HMT inh = NSD2 (human) methyltransferase inhibition; O96028; NSD2 peptide methylation, AlphaScreen, 120 min; inhibition, % at 12.5 µM; 310,000 tested, 0.54% active; in the data active = inhibition above about 50%
# Efflux pump mplx = blocks antifungal efflux pumps in multiplex yeast assay. 330,000 tested, 0.44% active. inhibition, % at 10 µM. AID 485275. S. cerevisiae Candida pump triplex, Nile Red efflux;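 active = plate passing quality check with inhibition over a set limit, or well fluorescence over plate mean plus 4 SD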;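 note: Nile Red retained in pooled yeast measured as flow cytometry median fluorescence; 0% = buffer negative control and 100% = Enniatin B positive control; higher means more Nile Red kept so more efflux inhibition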
# Rce1 inhib = inhibitors of yeast Ras-converting enzyme. AID 2563. Q03530. yeast membranes, quenched prenylated peptide cleavage fluorescence. 290,000 tested, 0.27% active. calls only;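 active = fall in fluorescence gain of 50% or more versus controls, with final raw signal at or below 3038400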;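 note: plate controls were neutral control wells for no effect and wells lacking membranes for full effect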
# NPR2 activator = GC-B (human) receptor activation. P20594. HEK293-GC-B cells, CNP EC30, cGMP TR-FRET; 0% at EC30 CNP, 100% saturating CNP. activation, % at 10 µM. 370,000 tested, 0.11% active;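 active = activation at 10 µM reaching about 35% in either raw or pattern-adjusted values, limit read from the data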
# VATPase regulator = yeast V-ATPase proton transport regulation; shares compounds with V-ATPase pHluor; response, % at 10 µM; AID 602197; 980 tested, 2% active; S. cerevisiae pHLuorin cytosolic pH; in the data active = response above about 24%;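 note: plate controls were vehicle wells for no effect and positive control wells for full effect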
# Numbers without * were called inactive; i = inactive; x = no result shown.
SMILES,GC-A act,V-ATPase pHluor,NSD2 HMT inh,Efflux pump mplx,Rce1 inhib,NPR2 activator,VATPase regulator
Cn1cnc(S(=O)(=O)Nc2ccccc2N2CCOCC2)c1,4.8,-2.1,-0.2,0.1,i,-5.8,x
CCCCNC(=O)C[C@H]1C[C@@]2(C(=O)OC)C(=C[C@H](C(C)C)O[C@@H]2C2CC2)N(Cc2ccco2)C1=O,-2.8,x,x,x,x,-2.4,x
COC(=O)[C@]12C[C@H](CC(=O)N3CCCCC3)C(=O)N(CCc3ccc(OC)c(OC)c3)C1=C[C@H](C1CCCC1)O[C@@H]2C,-3.1,x,x,x,x,-4.8,x
O=C(NCCS(=O)(=O)NC1CCCCC1)c1ccc2c(c1)OCO2,1.4,7.1*,-0.6,0.0,i,1.7,-1.6
O=C(O)c1ccccc1Nc1cc(Cl)c2nonc2c1[N+](=O)[O-],-3.4,0.2,45.1,0.1,i,-7.1,x
COC(=O)c1ccc(-c2ccc3c(c2)[C@]2(CCC[C@@H](O)[C@@H]2NC(=O)CCc2ccccc2)C(=O)N3Cc2ccccc2)cc1,4.0,x,x,x,x,6.4,x
COc1cc(OC)c(OC)cc1/C=N/n1c(C)nc2ccccc2c1=O,-2.0,14.4*,-0.6,0.0,i,3.5,-0.3
CN(CCOc1ccc(-c2ccn(S(=O)(=O)c3ccc(Cl)cc3)n2)cc1)c1ccccn1,3.0,10.2*,-0.8,0.0,x,0.5,1.4
COc1cc2c(cc1OC)CN(C(=S)Nc1ccccc1Cl)CC2,4.2,-1.3,-0.3,-0.1,i,-0.2,x
c1ccc2c(-c3nnc(SCc4cn5ccccc5n4)o3)c[nH]c2c1,2.2,-1.1,5.6,-0.1,i,0.2,x
COc1ccc(/C=C/C(=O)Nc2cc(C)nn2-c2nc3ccccc3[nH]2)cc1,14.0,16.0*,-0.1,0.0,i,-1.2,-1.2
Cc1ccc(C(=O)Nc2nccc(-c3cccs3)n2)cc1,2.4,8.5*,7.2,0.4,i,0.9,2.5
CC(C)NC(=O)N[C@@H]1C[C@@H]2O[C@@H](CO)CC[C@@H]2O[C@@H]1CCc1ccc(-c2ccccc2F)cc1,15.2,x,x,x,x,-8.1,x
Cc1nn(-c2ccc(F)cc2)c(C)c1/C=C/C(=O)N1CCNC(=O)C1,-2.5,9.3*,0.1,-0.1,i,-9.9,-0.4
COc1cc2ccccc2cc1C(=O)N/N=C/c1cccnc1,-1.5,21.5*,0.0,-0.3,i,-0.8,3.1
CC(C)C(=O)Nc1cc(=O)[nH]c2ncnn12,4.0,10.3*,13.1,-0.1,i,4.0,-0.3
COc1ccc(N2C(=NC(=O)C3CCCCC3)SC3CS(=O)(=O)CC32)cc1 (stereo not given),-9.4,8.0*,-3.3,0.1,i,-3.0,0.6
CN(C)CC(=O)N[C@@H]1C[C@@H]2O[C@@H](CO)CC[C@@H]2O[C@@H]1CCc1ccc(-c2ccc(F)cc2)cc1,15.8,x,x,x,x,-1.1,x
COc1ccc(CCNc2nc3ccccc3n3cnnc23)cc1OC,8.0,-4.0,-4.8,0.3,i,14.1,x
C/C(=N\NC(=O)CCCNc1ccc(C)cc1)c1ccccn1,-1.1,1.2,-3.6,-0.2,i,1.1,x
CCC(=O)C1CCCN(C(=O)c2cccc(OC3CCN(S(C)(=O)=O)CC3)c2)C1 (stereo not given),x,12.1*,-0.6,0.1,i,x,-0.6
O=C(NCCC1=CCCCC1)C1CCCN(S(=O)(=O)c2cccc3cccnc23)C1 (stereo not given),-2.2,7.3*,x,0.3,i,0.0,-0.3
CC(C)[C@H](NC(=O)c1ccc(F)cc1)C(=O)NC1=NCCS1,-0.2,-1.6,-4.6,-0.1,x,-1.1,-0.5
C/C(C=NNC(=O)CSc1nc2ccccc2n1Cc1ccccc1Cl)=C\c1ccccc1,-2.8,x,8.2,x,x,5.5,x
Cc1ccccc1C(=O)NC(=S)Nc1ccc(S(=O)(=O)N2CCOCC2)cc1,-2.5,9.5*,-2.2,-0.1,i,9.0,-2.8
SMILES,GC-A act,V-ATPase pHluor,NSD2 HMT inh,Efflux pump mplx,Rce1 inhib,NPR2 activator,VATPase regulator
COc1ccc(OC)c(NC(=O)c2ccc(OC3CSC3)cc2)c1,-4.0,12.7*,2.1,0.1,i,1.2,-1.7
COC(=O)[C@]12C=CCN1[C@H](c1ccc(OC)c(OC)c1)c1c(c3ccccc3n1S(=O)(=O)c1ccc(C)cc1)C2,0.4,x,x,x,x,-4.7,x
CCCCC(=O)N1CCN(C(=O)c2ccc3c(c2)nc(C)n3C2CCCC2)CC1,-1.2,x,1.5,x,x,-1.4,x
O=C(c1ccc([N+](=O)[O-])o1)N1CCN(c2nc3c(F)cc(F)cc3s2)CC1,-1.2,31.0*,1.9,0.0,i,-6.6,40.5*
CC(c1ccon1)N(C)Cc1c(C(=O)N(C)Cc2ccccc2)nc2ccccn12 (stereo not given),-3.3,8.1*,-7.5,0.1,i,-7.7,-4.0
CCc1ccc(-c2cc(C)no2)cc1S(=O)(=O)N1CCN(c2ccc(OC)cc2)CC1,-4.3,1.8,-0.8,-0.3,i,-6.3,x
CCn1c(SCC(=O)NN=Cc2c(C)nn(-c3ccccc3)c2C)nnc1-c1ccc(OC)c(OC)c1,-4.8,x,-2.1,x,x,1.4,x
O=C(CN1CCCc2ccccc21)NCc1ccccc1F,-1.0,x,-2.1,x,x,3.6,x
CCCC/C=C1/[C@H](CC)N(C)C2=N[C@@H](c3ccccc3)CC(=O)N21,-5.2,x,-2.7,x,x,-10.3,x
CC(C)c1cc(C(C)C)c(S(=O)(=O)N2CCC(c3cn4ccccc4n3)CC2)c(C(C)C)c1,0.1,x,0.3,x,x,-9.0,x
COCCCn1c(=S)[nH]c2sc3c(c2c1=O)CCCC3,-4.0,3.8,6.2,0.0,i,-2.9,x
COC(=O)c1ccc(-n2c(C)cc(C(=O)CSc3cccc[n+]3[O-])c2C)cc1,1.5,11.6*,1.2,0.3,i,-2.2,-0.4
Cc1nc2c(-c3ccc(F)cc3)c(C)nn2c(C)c1CCC(=O)N1CCN(c2ccccc2)CC1,-8.2,11.8*,x,-0.2,i,-10.6,2.1
Cc1occc1C(=O)N/N=C/c1sc(N2CCOCC2)nc1-c1ccccc1,-1.8,10.1*,-7.4,0.2,i,-8.3,0.7
Cc1ccc(S(=O)(=O)NCC(=O)N2CCCCC2)cc1,-1.8,11.6*,x,0.0,i,3.0,-41.7
CCOC(=O)c1c(N)sc(C(=O)N(C)C)c1C,-1.4,14.6*,0.7,0.0,i,4.2,-1.0
O=C(NC1CCCCN(Cc2cccc(Cl)c2)C1=O)c1cccc(C(F)(F)F)c1 (stereo not given),2.9,x,x,x,x,-1.4,x
Nc1[nH]c2ccccc2c1C(=O)NC1CC1,-6.4,x,x,x,x,-2.2,x
N/C(=N\O)c1ccc(N2CCN(c3ncccc3C(F)(F)F)CC2)nc1,1.1,26.0*,-0.7,-0.3,i,2.0,0.6
Clc1ccccc1CSC1=NCCCN1,1.7,0.9,-1.1,-0.1,i,5.5,1.2
O=C/C(=C\Nc1ccc(Br)cc1)c1nc2ccccc2o1,-4.6,8.9*,-5.6,0.1,i,3.3,0.5
Cc1cccc(CNC(=S)OC2CCC23CCC(c2ccccc2)CC3)c1 (stereo not given),0.1,x,x,x,x,1.6,x
